Data published in publication PMC7862700, “An all-to-all approach to the identification of sequence-specific readers for epigenetic DNA modifications on cytosine”.

Key:
Assay in all cases: DAPPL (digital affinity profiling via proximity ligation, sequencing); 10 mM Tris-HCl pH 7.5, 50 mM NaCl, 1 mM DTT, 4% glycerol, room temperature, 30 min; GST-TFs on glutathione beads, 16-mer random dsDNA library, 0.1% formaldehyde crosslink after washing; high values mean tight binding
Conditions in all cases: protein: recombinant; tags: N-terminal GST; dsDNA, one strand shown
GABPA = target: T1, GABPA (Homo sapiens, UniProt Q06546 1-454)
T1 sequence: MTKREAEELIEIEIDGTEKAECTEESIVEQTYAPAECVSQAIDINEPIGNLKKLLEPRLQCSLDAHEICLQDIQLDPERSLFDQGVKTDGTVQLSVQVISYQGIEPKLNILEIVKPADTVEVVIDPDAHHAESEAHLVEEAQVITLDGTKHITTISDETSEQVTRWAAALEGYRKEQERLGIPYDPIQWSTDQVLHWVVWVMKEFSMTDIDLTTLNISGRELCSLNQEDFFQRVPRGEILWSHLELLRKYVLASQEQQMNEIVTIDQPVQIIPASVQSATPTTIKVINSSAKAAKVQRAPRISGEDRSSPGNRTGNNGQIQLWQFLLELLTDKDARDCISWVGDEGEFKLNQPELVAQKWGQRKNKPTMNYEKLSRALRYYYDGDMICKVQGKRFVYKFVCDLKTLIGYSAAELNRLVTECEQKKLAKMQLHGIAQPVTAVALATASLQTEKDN
Procedure, shortened: (§1)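 Pools were built from human transcription factors expressed in yeast as GST fusions, captured on glutathione beads and DNA-barcoded, along with a tag-only sample. Incubation with 200 nmole of a 16-mer random double-stranded DNA library lasted 30 min at room temperature in Tris/NaCl/DTT/glycerol buffer, and was followed by washing, 0.1% formaldehyde crosslinking, proximity ligation, PCR amplification and Illumina NextSeq500 sequencing. Binding signal is the quotient of each hexamer's read frequency for a factor and its frequency for the tag-only sample.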

ELF1 = ELF1 (Homo sapiens, UniProt P32519 1-619)
ELF1, sequence (P32519 whole entry): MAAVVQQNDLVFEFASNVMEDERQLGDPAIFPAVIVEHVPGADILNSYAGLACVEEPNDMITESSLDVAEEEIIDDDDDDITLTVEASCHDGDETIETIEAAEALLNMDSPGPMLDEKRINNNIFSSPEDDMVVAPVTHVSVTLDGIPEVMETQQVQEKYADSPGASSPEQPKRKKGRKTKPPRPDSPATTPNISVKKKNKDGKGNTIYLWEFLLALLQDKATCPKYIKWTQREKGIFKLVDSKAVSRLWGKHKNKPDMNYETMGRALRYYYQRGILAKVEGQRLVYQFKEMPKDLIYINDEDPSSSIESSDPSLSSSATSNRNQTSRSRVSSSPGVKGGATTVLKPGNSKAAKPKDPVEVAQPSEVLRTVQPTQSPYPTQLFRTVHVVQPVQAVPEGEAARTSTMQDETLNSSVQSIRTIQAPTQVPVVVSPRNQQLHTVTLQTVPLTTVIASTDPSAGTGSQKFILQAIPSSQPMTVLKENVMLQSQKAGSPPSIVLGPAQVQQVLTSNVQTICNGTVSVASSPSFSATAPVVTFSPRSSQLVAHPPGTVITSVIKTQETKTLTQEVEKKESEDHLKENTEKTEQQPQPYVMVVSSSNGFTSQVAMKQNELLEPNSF
Procedure, shortened: as §1

EHF = target: T2, EHF (Homo sapiens, UniProt Q9NZC4 1-300)
T2 sequence: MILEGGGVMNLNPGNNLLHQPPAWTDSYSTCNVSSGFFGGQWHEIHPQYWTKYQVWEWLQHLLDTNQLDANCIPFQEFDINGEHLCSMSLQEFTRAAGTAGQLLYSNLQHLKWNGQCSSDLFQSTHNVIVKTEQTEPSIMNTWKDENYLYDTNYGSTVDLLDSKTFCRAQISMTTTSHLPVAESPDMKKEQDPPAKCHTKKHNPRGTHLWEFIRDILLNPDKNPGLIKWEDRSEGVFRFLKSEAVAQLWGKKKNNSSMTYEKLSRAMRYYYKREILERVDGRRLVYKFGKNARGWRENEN
Procedure, shortened: as §1

SPIC = target: T3, SPIC (Homo sapiens, UniProt Q8N5J4 1-248)
T3 sequence: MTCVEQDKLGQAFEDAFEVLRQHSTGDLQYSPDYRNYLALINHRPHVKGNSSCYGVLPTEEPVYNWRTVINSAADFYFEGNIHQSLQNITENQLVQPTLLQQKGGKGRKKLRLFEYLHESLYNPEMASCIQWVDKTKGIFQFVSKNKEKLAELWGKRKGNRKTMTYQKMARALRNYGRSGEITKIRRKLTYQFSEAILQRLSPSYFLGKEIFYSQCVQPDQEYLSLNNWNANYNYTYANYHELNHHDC
Procedure, shortened: as §1

ELF3 = target: T4, ELF3 (Homo sapiens, UniProt P78545 1-371)
T4 sequence: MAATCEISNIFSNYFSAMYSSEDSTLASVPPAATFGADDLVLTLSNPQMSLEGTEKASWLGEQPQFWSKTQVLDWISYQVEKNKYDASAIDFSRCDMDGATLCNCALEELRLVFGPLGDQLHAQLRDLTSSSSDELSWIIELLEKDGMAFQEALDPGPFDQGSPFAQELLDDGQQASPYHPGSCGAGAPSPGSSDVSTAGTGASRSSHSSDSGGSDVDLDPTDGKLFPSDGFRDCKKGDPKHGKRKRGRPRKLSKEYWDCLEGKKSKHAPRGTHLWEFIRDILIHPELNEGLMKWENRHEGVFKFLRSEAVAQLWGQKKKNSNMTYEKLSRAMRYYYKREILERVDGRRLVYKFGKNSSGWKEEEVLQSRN
Procedure, shortened: as §1

ERF = target: T5, ERF (Homo sapiens, UniProt P50548 1-548)
T5 sequence: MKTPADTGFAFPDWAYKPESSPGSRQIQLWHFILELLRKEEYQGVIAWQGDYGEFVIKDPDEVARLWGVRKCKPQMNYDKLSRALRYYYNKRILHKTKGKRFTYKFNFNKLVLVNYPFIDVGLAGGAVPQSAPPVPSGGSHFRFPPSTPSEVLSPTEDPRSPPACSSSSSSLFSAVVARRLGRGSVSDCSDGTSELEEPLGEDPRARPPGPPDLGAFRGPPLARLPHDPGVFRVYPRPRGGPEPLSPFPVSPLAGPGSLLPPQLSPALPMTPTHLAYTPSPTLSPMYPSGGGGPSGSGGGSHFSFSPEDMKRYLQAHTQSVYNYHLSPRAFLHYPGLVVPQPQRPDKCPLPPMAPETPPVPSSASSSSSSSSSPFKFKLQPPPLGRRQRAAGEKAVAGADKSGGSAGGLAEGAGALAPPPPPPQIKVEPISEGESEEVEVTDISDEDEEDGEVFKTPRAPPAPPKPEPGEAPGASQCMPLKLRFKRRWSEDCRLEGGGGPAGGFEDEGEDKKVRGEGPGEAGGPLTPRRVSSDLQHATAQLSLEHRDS
Procedure, shortened: as §1

ETS2 = target: T6, ETS2 (Homo sapiens, UniProt P15036 1-469)
T6 sequence: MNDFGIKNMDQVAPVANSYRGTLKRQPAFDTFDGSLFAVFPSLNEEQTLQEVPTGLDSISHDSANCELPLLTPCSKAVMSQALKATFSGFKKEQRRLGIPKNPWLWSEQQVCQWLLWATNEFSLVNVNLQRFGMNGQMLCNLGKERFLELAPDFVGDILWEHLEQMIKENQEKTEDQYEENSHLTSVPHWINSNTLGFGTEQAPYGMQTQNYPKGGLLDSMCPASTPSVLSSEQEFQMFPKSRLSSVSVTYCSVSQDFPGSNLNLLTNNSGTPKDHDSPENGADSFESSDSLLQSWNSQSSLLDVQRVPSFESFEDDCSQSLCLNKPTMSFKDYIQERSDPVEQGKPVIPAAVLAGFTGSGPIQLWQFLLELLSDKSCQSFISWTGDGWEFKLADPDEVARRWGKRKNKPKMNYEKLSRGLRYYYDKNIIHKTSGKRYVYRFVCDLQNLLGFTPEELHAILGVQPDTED
Procedure, shortened: as §1

SPIB = SPIB (Homo sapiens, UniProt Q01892 1-262)
SPIB, sequence (Q01892 whole entry): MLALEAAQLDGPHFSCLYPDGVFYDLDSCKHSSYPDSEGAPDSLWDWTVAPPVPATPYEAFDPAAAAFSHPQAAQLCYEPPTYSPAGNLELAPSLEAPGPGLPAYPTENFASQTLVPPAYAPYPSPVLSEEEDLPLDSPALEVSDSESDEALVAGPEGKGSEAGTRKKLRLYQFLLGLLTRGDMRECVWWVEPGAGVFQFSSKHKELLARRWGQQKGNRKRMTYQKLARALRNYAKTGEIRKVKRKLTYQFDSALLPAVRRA
Procedure, shortened: as §1

ELK4 = target: T7, ELK4 (Homo sapiens, UniProt P28324-2 1-405)
T7 sequence: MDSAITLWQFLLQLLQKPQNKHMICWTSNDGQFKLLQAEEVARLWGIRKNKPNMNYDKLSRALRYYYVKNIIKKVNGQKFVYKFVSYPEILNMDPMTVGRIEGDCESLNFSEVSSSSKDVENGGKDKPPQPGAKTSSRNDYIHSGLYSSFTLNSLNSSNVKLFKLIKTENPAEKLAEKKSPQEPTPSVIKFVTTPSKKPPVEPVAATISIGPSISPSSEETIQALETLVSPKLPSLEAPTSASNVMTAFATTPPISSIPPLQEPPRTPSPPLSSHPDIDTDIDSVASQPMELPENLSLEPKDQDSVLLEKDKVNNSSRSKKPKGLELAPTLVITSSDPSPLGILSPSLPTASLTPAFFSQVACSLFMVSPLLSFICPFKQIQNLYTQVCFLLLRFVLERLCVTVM
Procedure, shortened: as §1

ETV1 = ETV1 (Homo sapiens, UniProt P50549 1-477)
ETV1, sequence (P50549 whole entry): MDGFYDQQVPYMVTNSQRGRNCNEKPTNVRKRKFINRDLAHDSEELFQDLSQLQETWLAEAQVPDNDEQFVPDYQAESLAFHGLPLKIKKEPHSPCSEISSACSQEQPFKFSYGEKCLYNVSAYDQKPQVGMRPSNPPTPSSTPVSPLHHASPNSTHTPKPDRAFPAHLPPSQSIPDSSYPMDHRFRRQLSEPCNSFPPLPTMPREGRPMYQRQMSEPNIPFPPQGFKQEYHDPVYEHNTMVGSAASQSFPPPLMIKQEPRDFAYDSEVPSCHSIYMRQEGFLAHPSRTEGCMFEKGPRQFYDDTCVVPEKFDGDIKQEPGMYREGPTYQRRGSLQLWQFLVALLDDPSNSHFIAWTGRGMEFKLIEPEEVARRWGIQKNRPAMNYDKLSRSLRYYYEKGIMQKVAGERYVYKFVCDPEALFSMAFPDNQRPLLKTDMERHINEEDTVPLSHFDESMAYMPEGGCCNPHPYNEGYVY
Procedure, shortened: as §1

ERG = target: T8, ERG (Homo sapiens, UniProt P11308 1-479)
T8 sequence: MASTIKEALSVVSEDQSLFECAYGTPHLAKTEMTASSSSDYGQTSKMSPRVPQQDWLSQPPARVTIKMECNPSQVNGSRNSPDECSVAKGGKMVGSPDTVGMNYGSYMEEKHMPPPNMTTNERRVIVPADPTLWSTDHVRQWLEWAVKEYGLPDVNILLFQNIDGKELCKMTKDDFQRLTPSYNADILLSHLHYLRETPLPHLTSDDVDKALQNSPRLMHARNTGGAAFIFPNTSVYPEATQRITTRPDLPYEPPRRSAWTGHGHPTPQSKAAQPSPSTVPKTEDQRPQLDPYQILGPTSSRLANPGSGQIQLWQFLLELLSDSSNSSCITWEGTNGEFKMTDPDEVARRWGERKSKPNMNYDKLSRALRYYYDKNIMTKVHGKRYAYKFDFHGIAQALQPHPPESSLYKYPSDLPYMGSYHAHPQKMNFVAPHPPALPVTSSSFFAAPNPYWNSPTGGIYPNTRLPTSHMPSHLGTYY
Procedure, shortened: as §1

SPI1 = SPI1 (Homo sapiens, UniProt P17947 1-270)
Procedure, shortened: as §1

ELK3 = target: T9, ELK3 (Homo sapiens, UniProt P41970 1-407)
T9 sequence: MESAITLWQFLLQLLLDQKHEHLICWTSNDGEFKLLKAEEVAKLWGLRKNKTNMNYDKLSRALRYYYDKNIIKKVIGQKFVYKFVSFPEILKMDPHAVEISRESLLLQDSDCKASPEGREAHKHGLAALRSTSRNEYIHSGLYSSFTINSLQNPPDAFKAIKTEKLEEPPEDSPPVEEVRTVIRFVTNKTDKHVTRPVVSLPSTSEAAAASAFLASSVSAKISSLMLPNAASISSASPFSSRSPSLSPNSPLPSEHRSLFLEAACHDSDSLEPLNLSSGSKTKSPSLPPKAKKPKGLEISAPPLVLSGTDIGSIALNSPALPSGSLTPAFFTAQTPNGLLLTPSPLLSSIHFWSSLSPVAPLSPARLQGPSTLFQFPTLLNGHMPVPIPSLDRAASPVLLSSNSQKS
Procedure, shortened: as §1

ETV2 = target: T10, ETV2 (Homo sapiens, UniProt O00321 1-342)
T10 sequence: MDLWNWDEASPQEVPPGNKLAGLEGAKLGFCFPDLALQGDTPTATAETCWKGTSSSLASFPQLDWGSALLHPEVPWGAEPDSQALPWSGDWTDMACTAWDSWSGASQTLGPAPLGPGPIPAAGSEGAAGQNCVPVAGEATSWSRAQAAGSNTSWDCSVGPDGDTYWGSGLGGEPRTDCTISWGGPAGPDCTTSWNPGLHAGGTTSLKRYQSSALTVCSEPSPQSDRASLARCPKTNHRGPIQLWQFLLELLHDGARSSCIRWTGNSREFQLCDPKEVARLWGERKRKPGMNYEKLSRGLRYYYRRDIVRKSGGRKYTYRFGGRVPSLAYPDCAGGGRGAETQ
Procedure, shortened: as §1

For CAGCAC, the binding signal (GABPA) was 1.03 fold enrichment (6-mer frequency, TF over GST control), the binding signal (ELF1) was 1.02 fold enrichment (6-mer frequency, TF over GST control) and the binding signal (EHF) was 1 fold enrichment (6-mer frequency, TF over GST control). For the same sequence, the binding signal (SPIC) was 1.11 fold enrichment (6-mer frequency, TF over GST control), the binding signal (ELF3) was 1.02 fold enrichment (6-mer frequency, TF over GST control) and the binding signal (ERF) was 1.04 fold enrichment (6-mer frequency, TF over GST control). The binding signal (ETS2) was 1 fold enrichment (6-mer frequency, TF over GST control).
In the case of GTGATG, the binding signal (SPIB) is reported as 1.04 fold enrichment (6-mer frequency, TF over GST control), the binding signal (SPIC) is reported as 1.01 fold enrichment (6-mer frequency, TF over GST control) and the binding signal (ELK4) is reported as 1.18 fold enrichment (6-mer frequency, TF over GST control). For the same sequence, the binding signal (ETV1) was 1.03 fold enrichment (6-mer frequency, TF over GST control).
With TGGCGC the binding signal (GABPA) was 1.02 fold enrichment (6-mer frequency, TF over GST control), the binding signal (SPIC) was 1.1 fold enrichment (6-mer frequency, TF over GST control) and the binding signal (ELK4) was 1.06 fold enrichment (6-mer frequency, TF over GST control).
TGCAGG was tested, and the binding signal (ERG) was 1.01 fold enrichment (6-mer frequency, TF over GST control), the binding signal (SPI1) was 1.03 fold enrichment (6-mer frequency, TF over GST control) and the binding signal (SPIB) was 1.07 fold enrichment (6-mer frequency, TF over GST control). The binding signal (ELK3) was 1.03 fold enrichment (6-mer frequency, TF over GST control), the binding signal (SPIC) was 1.01 fold enrichment (6-mer frequency, TF over GST control) and the binding signal (ETV2) was 1.03 fold enrichment (6-mer frequency, TF over GST control). The binding signal (ERF) was 1.01 fold enrichment (6-mer frequency, TF over GST control) and the binding signal (ETS2) was 1.02 fold enrichment (6-mer frequency, TF over GST control).
